E coli growth-1 – counter-screen for AddAB inhibitors: E. coli growth inhibition. hit rate 0.27% among 330,000. inhibition, % at 11.9 µM. E. coli V3065 growth, OD600 absorbance, 18 h;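 active = inhibition above the campaign's mean inhibition across all tested compounds plus 3 SD, cut at about 9.9% in these data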;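 also: uninfected addAB+ strain grown without phage in ampicillin broth; 0% = DMSO wells and 100% = ciprofloxacin 0.95 µg/ml wells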
Tat transport – inhibitors of E. coli Tat protein transport; E. coli MC4100 TorA-mCherry Tat export, fluorescence; hit rate 0.036% among 340,000; inhibition, % at 10 µM;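 active = mean replicate inhibition at least 50% and at least half of replicates individually reaching 50%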;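 also: exported cargo escapes ClpAP degradation while cytoplasmic cargo is degraded and loses fluorescence; 0% = median of neutral control wells and 100% = median of NaSCN control wells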
E coli growth-2 – blocks Escherichia coli growth; AID 1053175; OD600 absorbance (concentration not given with the values); OD600, 23 h; active compounds read low; hit rate 0.21% among 330,000;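 active = OD600 absorbance below the run mean of sample wells minus 3.6 SD, in any replicate, cut at about 0.56 in these data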
phage Ecoli inh – E. coli growth loss with phage present. growth absorbance. inhibition, % at 11.9 µM. hit rate 0.26% among 360,000. AID 651602; in the data active = inhibition above about 11%
AddAB inh – less growth of phage-infected E. coli with AddAB; E. coli expressing H. pylori AddAB, absorbance growth; inhibition, % at 11.9 µM; hit rate 0.29% among 330,000; in the data active = inhibition above about 12%;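 also: 0% = vehicle wells of infected cells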
Calb FLC – affects C. albicans growth with fluconazole; C. albicans CaCi-2 (fluconazole-resistant clinical isolate) + fluconazole, Alamar Blue growth, 48 h; growth inhibition, % (test concentration not listed); hit rate 0.57% among 300,000; AID 1979;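 active = growth inhibition above about 58% in most replicates, limit read from the data, passing the limit was not always enough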;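 also: all wells also contain fluconazole at 8 µg/ml as a sub-toxic cotreatment; 0% = median of DMSO wells and 100% = median of geldanamycin control wells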
* hit, by the source's call; x = no result given. Most compounds without a hit are left out; they make up all but 0.9% or so of the library.

SMILES	E coli growth-1	Tat transport	E coli growth-2	phage Ecoli inh	AddAB inh	Calb FLC
O=C(c1ccc([N+](=O)[O-])s1)N1CCCc2ccccc21	5	-9	0.69	1	2	6
COc1ccc(-c2sc3ccccc3c2-c2ccc(OCCN(C)C)cc2)cc1	-3	1	0.47*	3	2	x
Cc1ccc(N2C(=O)N3C4c5ccccc5OCC4C(c4ccccc4)[C@@]3(C)C2=O)cc1 (stereo partly drawn)	x	x	0.71	x	x	x
Cc1cc(C(=O)NNC(=S)NC(C)c2ccccc2)c2ccccc2n1 (stereo not drawn)	4	-6	0.78	1	3	104*
CCCC(=O)NC(=S)NNC(=O)c1ccc([N+](=O)[O-])cc1	-1	12	0.63	-5	1	76*
Cn1c(-c2c(N)n(CCc3ccccc3)c3nc4ccccc4nc23)nc2ccccc21	-2	12	0.76	x	-2	94*
CN(C)c1ccc(N=Cc2cccn2C)cc1	0	-7	x	-2	0	85*
O=C(COC(=O)CC1CCCC1)Nc1ccc(Cl)cc1	x	-9	0.68	3	x	x
O=[N+]([O-])c1c(C(Cl)Cl)nn(-c2ccc(Cl)cc2)c1N1CCCCC1	1	10	0.66	3	0	81*
CCNC(=S)NNC(=O)c1cc(-c2ccc(OCC)cc2)nc2ccccc12	2	-13	0.76	2	3	17
COc1cccc(C2CC(c3ccc(NS(C)(=O)=O)cc3)=NN2C(=O)c2ccccc2)c1OC (stereo not drawn)	0	-12	0.67	4	1	103*
CN(C)S(=O)(=O)Oc1cccc(C(=O)Nc2ccc(Cl)cc2)c1	-1	-3	0.69	5	1	87*
CCOC(=O)c1cc2c(=O)n3ccccc3nc2n(CCOC)c1=NC(=O)c1ccncc1	-3	0	0.7	3	0	114*
Cc1cc(/C([O-])=C(/C(=S)Nc2ccc(F)cc2)[n+]2ccccc2)c(C)n1-c1ccc(F)cc1	1	-7	0.75	2	3	-33
NC(N)=NN=Cc1ccc(Br)cc1	x	x	0.63	x	x	x
O=C(C=CNc1ccccc1Br)c1ccccn1	x	x	0.7	x	x	x
C=CCOC(=O)c1sc(NC(=O)c2ccco2)nc1C	2	-3	0.73	1	0	79*
Cc1nc2c(C(=O)NCCC(C)C)c[nH]n2c(=O)c1Cc1ccccc1F	-3	16	0.64	0	-2	85*
O=C(Nc1cccnc1)Nc1ccccc1Cl	0	-7	0.7	4	0	34
Cc1ccc2nc(Cl)c(C=NNc3ccc(C(=O)O)cc3)cc2c1	x	x	0.71	x	x	x
Cc1ccc([N+](=O)[O-])cc1NC(=O)C1CCCC1	1	4	0.71	1	0	96*
O=C(CSc1nc2ccccc2[nH]1)Nc1ccc2c(c1)OCCO2	10*	-5	0.62	9	12	-18
COc1cccc(N2CCN(c3nc(C)cc(C)c3C#N)CC2)c1	-1	9	0.61	0	-2	-11
Cc1onc(-c2ccccc2)c1C(=O)N/N=C(\N)COc1ccc(Cl)cc1	-5	-3	x	1	-3	86*
CCc1nnc(NS(=O)(=O)c2ccc(N3C(=O)c4ccccc4C3=O)cc2)s1	3	-20	0.66	3	6	35
SMILES	E coli growth-1	Tat transport	E coli growth-2	phage Ecoli inh	AddAB inh	Calb FLC
COc1c(OC(C)=O)ccc(C=NNC(=O)c2ccc(Br)cc2)c1[N+](=O)[O-]	x	x	0.69	x	x	x
Nc1nonc1-n1nnc(C(=O)NN=Cc2cccc(F)c2)c1CN1CCCC1	x	x	0.66	x	x	x
Cc1nn(C)c(C)c1/C=C/C(=O)c1ccc(Cl)cc1Cl	-1	23	0.62	1	-1	92*
COc1ccc(C=NNC(=O)CCN2CCN(c3ccccc3)CC2)cc1OC	x	x	0.69	x	x	x
NNC(=O)c1cc2ccccc2cc1O	2	-11	0.67	6	4	-5
COc1ccc(OC)c(NC(=O)C(=O)C=C(O)c2cc(OC)ccc2OC)c1	x	x	0.68	x	x	x
NC1=NC[C@@H](CC2CCCCC2)N1CCc1cc(C(F)(F)F)cc(C(F)(F)F)c1	-1	-5	0.062*	x	-2	x
CCOc1ccccc1OCCOc1ccccc1CC	2	10	0.73	0	2	6
Oc1c(Cl)cc(Cl)cc1CNc1ccccn1	x	1	0.62	1	x	4
O=C(Nc1ccc(Cl)c(C(F)(F)F)c1)c1ccco1	-1	6	0.62	2	2	x
[O-][N+](=Cc1ccccc1)c1ccc(Br)cc1	x	x	0.62	x	x	x
O=C1CS/C(=N/N=Cc2cccs2)N1	x	x	0.65	x	x	x
O=C(N/N=C/c1cc(Br)ccc1O)c1cccc(N2CCCC2=O)c1	-5	-7	x	1	2	94*
Cc1ccc(N2NC3(CCN(C(N)=O)CC3)NC2=O)cc1	0	x	0.68	2	0	106*
O=C(N/N=C/c1sc(N2CCOCC2)nc1-c1ccccc1)c1cccc(S(=O)(=O)N2CCOCC2)c1	-1	3	x	2	0	98*
Cc1cc([N+](=O)[O-])ccc1NC(=O)Nc1ccc(F)cc1F	5	0	0.51*	4	3	11
O=C(/C=C/c1ccncc1)c1ccc2c(c1)OCCO2	0	-1	0.63	4	0	67*
CC=C(C)C(=O)NCCN1C2=NCC(C(C)C)N2CC1Cc1ccc(OC)cc1 (stereo not drawn)	x	x	0.72	x	x	x
CCC(C)c1ccc(C(C)NC(=S)NC2CCCCC2)cc1 (stereo not drawn)	11*	-1	x	3	7	-6
O=c1c(O)c(-c2ccccc2)oc2ccccc12	x	0	x	10	x	x
Cc1ccc(N(C)C)cc1	x	x	x	2	x	x
CSc1ccc(/C=C/C(=O)Nc2ccccc2)cc1	-1	4	0.72	3	1	119*
CCOc1ccc(NC(=O)c2cc3ccccc3cc2O)cc1	0	-4	0.68	5	2	30
COc1cc(C=NNC(=O)c2ccc(Cl)c(S(N)(=O)=O)c2)ccc1OCC(N)=O	x	x	0.64	x	x	x
Cc1cccc(Cn2c(O)c(N=NC(=S)Nc3ccccc3F)c3ccccc32)c1	0	-9	0.7	0	0	114*
Cc1nc(C)c(C(=O)NN=Cc2ccco2)s1	x	x	0.68	x	x	x
N#C/C(=C\c1ccc(O)c(O)c1)C(=O)Nc1cccc2ncccc12	-1	5	x	3	1	97*
CC(=NNC(=O)c1nc2ccccn2c1C)c1ccco1	x	x	0.63	x	x	x

Screening data as filed in PubChem BioAssay.
